Test results published in the supplement of paper PMC8728848.
This excerpt belongs to a sample that is enriched for the strongest signals.

Key:
Test in all cases: glycan array binding signal (z-score within array); higher = stronger binding
Conditions in all cases: glycan notation: IUPAC condensed, linker removed
[1] = target: Fuc(a1-2)Gal(b1-3)[Fuc(a1-4)]GlcNAc(b1-2)Man(a1-3)[Fuc(a1-2)Gal(b1-3)[Fuc(a1-4)]GlcNAc(b1-2)Man(a1-6)]Man(b1-4)GlcNAc(b1-4)GlcNAc
Method in brief: (§1)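 Glycan array binding is given as a within-array Z-score, which can be read as non-binding when negative. The arrays, 3228 of them, came from the Consortium for Functional Glycomics database and were retained only where the protein sequence was available. Z-scores were averaged across arrays of the same protein sequence at different concentrations or buffers and across linkers.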

[2] = target: Fuc(a1-2)Gal(b1-4)GlcNAc(b1-3)Gal(b1-4)GlcNAc
Method in brief: as §1

[3] = target: Fuc(a1-2)Gal6S(b1-4)Glc6S
Method in brief: as §1

[4] = target: Fuc(a1-2)[GalNAc(a1-3)]Gal(b1-4)GlcNAc(b1-3)Gal(b1-4)GlcNAc(b1-3)Gal(b1-4)GlcNAc
Method in brief: as §1

[5] = target: Fuc(a1-3)[Gal3S(b1-4)]Glc6S
Method in brief: as §1

[6] = target: Fuc(a1-3)[Neu5Ac(a2-3)]Gal(b1-4)GlcNAc(b1-3)GalNAc
Method in brief: as §1

[7] = target: Gal(b1-3)GalNAc(a1-3)[Fuc(a1-2)]Gal(b1-4)Glc
Method in brief: as §1

[8] = target: Gal(b1-3)GalNAc(a1-3)[Fuc(a1-2)]Gal(b1-4)GlcNAc
Method in brief: as §1

[9] = target: Gal(b1-3)GlcNAc(b1-2)Man(a1-3)[Gal(b1-3)GlcNAc(b1-2)Man(a1-6)]Man(b1-4)GlcNAc(b1-4)[Fuc(a1-6)]GlcNAc
Method in brief: as §1

[10] = target: Gal(b1-3)GlcNAc(b1-3)Gal(b1-3)GlcNAc
Method in brief: as §1

[11] = target: Gal(b1-4)GlcNAc(b1-2)Man(a1-3)[Gal(b1-4)GlcNAc(b1-2)Man(a1-6)]Man(b1-4)GlcNAc(b1-4)[Fuc(a1-6)]GlcNAc
Method in brief: as §1

[12] = target: Gal(b1-4)GlcNAc(b1-3)[Gal(b1-4)GlcNAc(b1-6)]Gal(b1-4)GlcNAc
Method in brief: as §1

Glc(a1-6)Glc(a1-6)Glc = target: Glc(a1-6)Glc(a1-6)Glc
Method in brief: as §1

GlcA(b1-6)Gal = target: GlcA(b1-6)Gal
Method in brief: as §1

[13] = target: GlcNAc(a1-6)Gal(b1-4)GlcNAc
Method in brief: as §1

[14] = target: GlcNAc(b1-2)Man(a1-3)[GlcNAc(b1-2)Man(a1-6)]Man(b1-4)GlcNAc(b1-4)GlcNAc
Method in brief: as §1

[15] = target: GlcNAc(b1-2)Man(a1-3)[GlcNAc(b1-2)Man(a1-6)]Man(b1-4)GlcNAc(b1-4)[Fuc(a1-6)]GlcNAc
Method in brief: as §1

[16] = target: GlcNAc(b1-3)[GlcNAc(b1-4)][GlcNAc(b1-6)]GlcNAc
Method in brief: as §1

[17] = target: GlcNAc(b1-3)[GlcNAc(b1-6)]GalNAc
Method in brief: as §1

[18] = target: GlcNAc(b1-4)GlcNAc(b1-4)GlcNAc
Method in brief: as §1

[19] = target: Man(a1-2)Man(a1-3)[Man(a1-2)Man(a1-6)]Man
Method in brief: as §1

[20] = target: Man(a1-2)Man(a1-3)[Man(a1-2)Man(a1-6)]Man(a1-6)[Man(a1-2)Man(a1-2)Man(a1-3)]Man
Method in brief: as §1

[21] = target: Neu5Ac(a2-3)Gal(b1-4)GlcNAc(b1-6)[Neu5Ac(a2-3)Gal(b1-3)]GalNAc
Method in brief: as §1

[22] = target: Neu5Ac(a2-3)Gal(b1-4)[Fuc(a1-3)]GlcNAc(b1-3)Gal(b1-4)GlcNAc
Method in brief: as §1

[23] = target: Neu5Ac(a2-3)GalNAc(b1-4)GlcNAc
Method in brief: as §1

[24] = target: Neu5Ac(a2-6)Gal(b1-4)GlcNAc(b1-2)Man(a1-3)[Neu5Ac(a2-6)Gal(b1-4)GlcNAc(b1-2)Man(a1-6)]Man(b1-4)GlcNAc(b1-4)GlcNAc
Method in brief: as §1

[25] = target: Neu5Ac(a2-6)Gal(b1-4)GlcNAc(b1-2)Man(a1-6)[Man(a1-3)]Man(b1-4)GlcNAc(b1-4)GlcNAc
Method in brief: as §1

[26] = target: Neu5Ac(a2-8)Neu5Ac(a2-8)Neu5Ac(a2-3)Gal(b1-4)Glc
Method in brief: as §1

[27] = target: Neu5Ac(b2-6)Gal(b1-4)GlcNAc
Method in brief: as §1

B1: LcH (Lens culinaris), P02870 (protein)
chain: TETTSFSITKFSPDQQNLIFQGDGYTGKEGLTLTKVSKETGGRALYSTPIHIWDRDTVNVANFVTNGSQVFRESPNGYNVADGFTFFIAPVDTKPQTGGGYLGVFYNGKEYDKTSQTVAVEFDTFYNAAWDPSNKERHIGIDVNSIKSVNTKSWNLQNGVTSYTLNEVVPLKDVVPEWVRIGFSATTGAEFAAQEVHSWSFNSQLGHTSKS
[1]
  glycan array binding signal (z-score): -0.091
[2]
  glycan array binding signal (z-score): -0.141
[3]
  glycan array binding signal (z-score): -0.104
[4]
  glycan array binding signal (z-score): -0.108
[5]
  glycan array binding signal (z-score): -0.119
[6]
  glycan array binding signal (z-score): -0.132
[7]
  glycan array binding signal (z-score): -0.147
[8]
  glycan array binding signal (z-score): -0.093
[9]
  glycan array binding signal (z-score): 14.3
[10]
  glycan array binding signal (z-score): -0.142
[11]
  glycan array binding signal (z-score): 9.53
[12]
  glycan array binding signal (z-score): -0.138
Glc(a1-6)Glc(a1-6)Glc
  glycan array binding signal (z-score): -0.098
GlcA(b1-6)Gal
  glycan array binding signal (z-score): -0.111
[13]
  glycan array binding signal (z-score): -0.102
[14]
  glycan array binding signal (z-score): 1.2
[15]
  glycan array binding signal (z-score): 6.22
[16]
  glycan array binding signal (z-score): -0.125
[17]
  glycan array binding signal (z-score): -0.082
[18]
  glycan array binding signal (z-score): -0.107
[19]
  glycan array binding signal (z-score): 1.24
[20]
  glycan array binding signal (z-score): 3.73
[21]
  glycan array binding signal (z-score): -0.129
[22]
  glycan array binding signal (z-score): -0.046
[23]
  glycan array binding signal (z-score): -0.118
[24]
  glycan array binding signal (z-score): -0.12
[25]
  glycan array binding signal (z-score): -0.124
[26]
  glycan array binding signal (z-score): -0.138
[27]
  glycan array binding signal (z-score): -0.111
